The values that follow come from PubChem BioAssay AID1903 (Southern Research Specialized Biocontainment Screening …, 2009).

Where “and” joins values, the source holds several entries; their conditions need not be identical. Equal values may be shown once. Hit rate of the full screen: of about 310,000 compounds, about 1,200 (0.39%) were called active. These entries were drawn from the full list. Entries with a potency or affinity are not part of this list. A number with no mark means an inactive call. How the calls were made is not given here.

Chain of Large T antigen (Simian virus 40) (P03070 whole entry, looked up): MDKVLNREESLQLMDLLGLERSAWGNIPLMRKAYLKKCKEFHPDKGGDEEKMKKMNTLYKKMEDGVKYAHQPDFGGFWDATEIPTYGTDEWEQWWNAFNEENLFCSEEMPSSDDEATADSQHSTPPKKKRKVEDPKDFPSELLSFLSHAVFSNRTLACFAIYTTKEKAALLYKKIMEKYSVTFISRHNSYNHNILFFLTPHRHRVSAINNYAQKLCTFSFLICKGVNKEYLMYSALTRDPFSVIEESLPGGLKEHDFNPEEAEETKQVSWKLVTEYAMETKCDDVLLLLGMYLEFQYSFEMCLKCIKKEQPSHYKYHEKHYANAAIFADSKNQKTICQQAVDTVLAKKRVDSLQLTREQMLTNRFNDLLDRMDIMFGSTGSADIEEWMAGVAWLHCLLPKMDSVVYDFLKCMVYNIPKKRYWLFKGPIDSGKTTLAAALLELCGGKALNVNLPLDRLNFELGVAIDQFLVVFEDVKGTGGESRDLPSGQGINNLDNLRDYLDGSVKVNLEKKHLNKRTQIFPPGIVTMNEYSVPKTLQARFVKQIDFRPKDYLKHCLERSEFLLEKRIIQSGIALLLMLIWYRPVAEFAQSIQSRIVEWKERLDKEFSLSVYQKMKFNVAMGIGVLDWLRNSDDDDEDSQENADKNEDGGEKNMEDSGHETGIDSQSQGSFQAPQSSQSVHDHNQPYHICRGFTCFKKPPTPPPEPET

This test addresses Large T antigen (Simian virus 40) (UniProt P03070). The test can be described thus: TAg ATPase/helicase activity blockers – biochemical (AID 1903). Conditions: SV40 large T antigen ATPase/helicase inhibition assay; at 20 µM; stronger effect = higher value.
The inhibition is the drop in the measured response relative to a control, in per cent. With `Cc1ccc(C(c2c(C)[nH][nH]c2=O)c2c(C)[nH][nH]c2=O)cc1[N+](=O)[O-]`, the inhibition was 20.9%.

On to `COC(=O)c1cccc(-n2c(C)cc(C=O)c2C)c1C`, for which the inhibition is 17.4%.

Take `NC(=O)C1CCN(C(=O)c2ccc(Oc3ccccc3)cc2)CC1`: the inhibition is 13.6%.

As to `COC(=O)c1c(S(N)(=O)=O)c2ccccc2n1C`, the inhibition was 21.9%.

Turning to `Nc1nccnc1C(=O)OCC(=O)N1CCN(S(=O)(=O)c2ccc(Cl)cc2)CC1`, the inhibition is 15.7%.

Turning to `CC1=NN(c2ccccc2)C(=O)C1c1ccccc1` (stereo not drawn), the inhibition is 31.6%.

Turning to `CC1=NN(c2ccccc2)C(=O)C1N=Nc1ccc(C)cc1` (stereo not drawn), the inhibition was -3.33%.

As for `CCOc1ccccc1NC(=O)COC(=O)CSc1ccc(Cl)cc1`, the inhibition was -3.03%.

With `COc1cccc(-c2nn(C)c3sc(C(=O)NCc4ccco4)cc23)c1`, the inhibition was 16.5%.

In the case of `COc1cc(-c2nc(N)n[nH]2)cc(OC)c1OC`, the inhibition was 3.91%.

Take `CCn1c(-c2cc(OC)c(OC)c(OC)c2)n[nH]c1=S`: the inhibition was 8.67%.

Take `O=C(CNC(=O)c1ccccc1)OCCCOC(=O)CNC(=O)c1ccccc1`: the inhibition was 8.32%.

Regarding `Cc1cc(C)c(C)c(S(=O)(=O)N2CCN(C(=O)c3ccco3)CC2)c1C`, the inhibition is 30.6%.

Take `O=C(O)c1ccc(-c2nc(-c3ccccc3)c(-c3ccccc3)[nH]2)cc1`: the inhibition was 13.6%.

As for `Fc1ccc(-c2nc(-c3cccs3)[nH]c2-c2ccc(F)cc2)cc1`, the inhibition is 0.16%.

As for `Cn1c(Cc2ccccc2)nnc1SCC(=O)NC1CC1`, the inhibition was 5.03%.

For `Cc1cc(C)nc(SCSc2nc(C)cc(C)n2)n1`, the inhibition was 1.38%.

As for `Cc1cc(C)nc(SCCN(C)C)n1`, the inhibition was 21.5%.

Take `N#CC1=C(N)C2=CCCC[C@H]2[C@H](c2ccccc2)C1(C#N)C#N`: the inhibition is 10.5%.

In the case of `N#CC1=C(N)C2=CCCC[C@H]2[C@H](c2ccc(Br)cc2)C1(C#N)C#N`, the inhibition is 29.5%.

With `CCOC(=O)C1=C(O)/C(=C\c2cccc(OC)c2)N=C1C`, the inhibition is 4.85%.

Consider `COC(=O)C1=C(O)/C(=C\c2cc(C)n(-c3ccccc3C)c2C)N=C1C`, for which the inhibition was 21.4%.

For the compound `COC(=O)C1=C(O)/C(=C\c2cc(C)n(-c3ccccc3F)c2C)N=C1C`, the inhibition was 8.75%.

Consider `CCOC(=O)C1=C(O)/C(=C\c2cccs2)N=C1C`, for which the inhibition is 10.2%.

For `Cc1nc2ccccc2c(C)c1CC(=O)N(C)CC(=O)Nc1cccc(F)c1`, the inhibition is 6.37%.

Consider `Cc1noc(C)c1C(=O)Nc1nc2ccc(Cl)cc2s1`, for which the inhibition is 13.7%.

Take `Cc1cc(C)nc(SCC(=O)N2CCCCC2)n1`: the inhibition was 24.1%.

For `O=C1CCCC(=O)N1c1ccc(O)cc1`, the inhibition was 12.2%.

Turning to `O=C1c2ccc3c4c(ccc(c24)C(=O)N1c1ccc(O)cc1)C(=O)N(c1ccc(O)cc1)C3=O`, the inhibition was 2.8%.

On to `O=C(NC1CC1)C1=C[C@@H](c2ccccc2)C[C@@H](OCCCCO)O1`, for which the inhibition was 5.56%.

Regarding `COc1cc(/C=C(\C#N)C(=O)Nc2cccc(C(=O)O)c2)ccc1OCc1ccc(F)cc1`, the inhibition is -17.7%.

For the compound `Cc1c(C(=O)NN)[nH]c2ccc([N+](=O)[O-])cc12`, the inhibition was 7.05%.

For `CCOC(=O)C1(CCc2ccccc2)CCN(C(=O)c2cccc(C)n2)CC1`, the inhibition is 4.43%.

Consider `CCc1nnc(NS(=O)(=O)c2ccc(NC(=O)c3cc4ccccc4oc3=O)cc2)s1`, for which the inhibition was -3.35%.

With `CCc1nnc(NS(=O)(=O)c2ccc(NC(=O)c3cccc4ccccc34)cc2)s1`, the inhibition is 11.1%.

As for `O=C(c1cc(-c2ccccc2Cl)nc2ccccc12)N1CCC1`, the inhibition is 8.29%.

Take `O=C1N/C(=N/S(=O)(=O)Cc2ccccc2)S/C1=C/c1ccc2c(c1)OCO2`: the inhibition was 22.1%.

As to `COc1ccc(C(=O)C[n+]2cccc(C(N)=O)c2)cc1`, the inhibition is 1.66%.

On to `O=C1OC(c2ccc(O)cc2)(c2ccc(O)cc2)c2ccccc21`, for which the inhibition was 9.29% and 0.77%.

In the case of `Cc1cc(O)ccc1C1(c2ccc(O)cc2C)OC(=O)c2ccccc21`, the inhibition was 4.57%.

Regarding `COCCNC(=O)c1c[nH]n2c(=O)cc(C3CCN(C(=O)OC(C)(C)C)CC3)nc12`, the inhibition is 6.9%.

Turning to `CCN1CCN(c2ccc(NC(=O)c3cccc(OCc4ccccc4)c3)cc2)CC1`, the inhibition is 8.98%.

As for `COc1ccccc1/C=N/N1C(=O)C2C3C=CC(CC3)C2C1=O` (stereo not drawn), the inhibition is 5.91%.

As to `COc1cc(/C=N/N2C(=O)C3C4c5ccccc5C(c5ccccc54)C3C2=O)ccc1O` (stereo not drawn), the inhibition is 19.2%.

As to `O=C1C2C3C=CC(CC3)C2C(=O)N1/N=C/c1ccccc1O` (stereo not drawn), the inhibition was -0.603%.

As for `O=C1C2C3C=CC(CC3)C2C(=O)N1/N=C/c1ccc(O)cc1` (stereo not drawn), the inhibition is 22.8%.

In the case of `O=C(CSc1nnnn1C1CCCC1)Nc1ccccc1F`, the inhibition was 14%.

As for `COC(=O)c1sc(-c2cccs2)cc1N`, the inhibition was 20%.

As to `CC(=O)Nc1nnc(SCc2ccc(C(=O)Nc3ccccc3F)cc2)s1`, the inhibition was 5.26%.

`CC1(C)CC(=O)C(N=Nc2ccc(-c3ccccc3)cc2)=C(O)C1`: the inhibition was 28.9%.

For `Oc1ccc(N=Nc2ccccc2)cc1`, the inhibition was 18.4%.

Take `O=C(O)c1ccccc1C(=O)Nc1ccccc1NC(=O)c1ccccc1C(=O)O`: the inhibition is 5.06%.

For `O=C(NC1=NN(c2ccccc2)CC1)Nc1ccccc1F`, the inhibition is -6.18%.

As for `CCCSc1oc(-c2ccco2)nc1S(=O)(=O)c1ccccc1`, the inhibition was 1.06%.

On to `COc1cc(SC)ccc1C(=O)NCCc1c[nH]c2ccccc12`, for which the inhibition was 8.89%.

`CC(C)(C)NC(=O)CSCc1c(Cl)cccc1Cl`: the inhibition is 3.06%.

`N#Cc1c(-c2ccncc2)c2c([nH]c1=S)CCCC2`: the inhibition was 16.1%.

Take `N#Cc1c(-c2ccc(Cl)cc2)c2c([nH]c1=S)CCCC2`: the inhibition was 25.6%.

As for `COc1ccc(OC)c(-c2c3c([nH]c(=S)c2C#N)CCCC3)c1`, the inhibition was 20.7%.

As for `COc1ccc(-c2c3c([nH]c(=S)c2C#N)CCC3)cc1`, the inhibition was 34.4%.

For the compound `O=C(CN1C(=O)/C(=C/c2ccc(C(F)(F)F)cc2)Sc2ccccc21)NCCCN1CCOCC1`, the inhibition is 6.23%.

Turning to `O=[N+]([O-])c1ccc(N2CCN(c3ccccn3)CC2)c(Cl)c1`, the inhibition was 9.91%.

In the case of `O=C(CSc1nnc(-c2ccco2)c(-c2ccco2)n1)c1ccccc1`, the inhibition is -0.39%.

With `CSc1nnc(-c2ccco2)c(-c2ccco2)n1`, the inhibition was 54.2%.

In the case of `COc1ccc(-n2nnnc2SCC(=O)NCCc2ccccc2)cc1OC`, the inhibition was 5.41%.

Take `Cc1cccc(-c2noc(CNC(=O)c3ccc4c(c3)OCO4)n2)c1`: the inhibition was 9.48%.

With `CC(CCc1ccccc1)NC(=O)CCc1cn(C)c2ccccc12` (stereo not drawn), the inhibition was 8.16%.

In the case of `CCCCC(CC)CNC(=O)c1ncn[nH]1` (stereo not drawn), the inhibition is 9.07%.

As to `CCCCC(CC)CNC(=O)c1cccs1` (stereo not drawn), the inhibition was 0.58%.

For `CC1(C)CN(c2ccc(F)cc2)C1=O`, the inhibition is 10%.

Consider `CC1(C)CN(c2ccc(N3CC(C)(C)C3=O)cc2)C1=O`, for which the inhibition is 7.74%.

With `Oc1ccc(N=Cc2ccc(OCc3ccccc3)cc2)cc1`, the inhibition was 15.6%.

Regarding `Oc1ccc(/C=N/N=C/c2ccc(O)cc2)cc1`, the inhibition was 27.4%.

On to `CC1CCCC(C)N1/N=C/c1ccc(O)c(O)c1` (stereo not drawn), for which the inhibition is 32.1%.

In the case of `COc1ccc(/C=N/N=C/c2ccc(OC)c(O)c2)cc1O`, the inhibition was 1.26%.

As to `CCn1c(CNC(=O)c2ccco2)nnc1SCC(=O)Nc1ccc(Br)cc1F`, the inhibition is 3.84%.

On to `CCN(CC)S(=O)(=O)c1ccc(Cl)c(NC(=O)COc2ccc(OC)cc2)c1`, for which the inhibition was 21.5%.

For `COc1ccccc1Cn1cccc1C=O`, the inhibition is -6.2%.

Take `Cc1ccc(CCNC(=O)C2CCC(=O)N2Cc2ccc(F)cc2)cc1` (stereo not drawn): the inhibition was 8.48%.

On to `C/C(=N\O)c1ccc2[nH]ccc2c1`, for which the inhibition was 8.8%.

In the case of `CC(=O)Nc1ccc2[nH]ccc2c1`, the inhibition is 18.6%.

As to `O=C(CNC(=O)c1ccco1)N/N=C/c1ccc(O)c([N+](=O)[O-])c1`, the inhibition is -0.16%.

For the compound `COc1ccc(/C=N/NC(=S)NCC2CCCO2)cc1` (stereo not drawn), the inhibition was 7.07%.

On to `COc1cc(/C=N/NC(=O)C(=O)NCc2ccco2)cc(Br)c1O`, for which the inhibition was 29.1%.

Turning to `COc1cc(/C=N/NC(=O)C(=O)NCc2ccco2)cc(Cl)c1O`, the inhibition was 28.7%.

For `Oc1c(Br)cc(/C=N/NC(=S)NCC2CCCO2)cc1Br` (stereo not drawn), the inhibition was 27.3%.

On to `COc1cccc(/C=N/NC(=O)CNC(=O)c2ccco2)c1O`, for which the inhibition is 23.9%.

In the case of `O=C(NCC1CCCO1)C(=O)N/N=C/c1ccc(O)c(Cl)c1` (stereo not drawn), the inhibition is 30.4%.

Consider `COc1cc(/C=N/NC(=O)C(=O)NCC2CCCO2)cc(Cl)c1O` (stereo not drawn), for which the inhibition is 22.2%.

Consider `COc1ccc(OC)c(S(=O)(=O)N2CCC(C(=O)NC3CCCC3)CC2)c1`, for which the inhibition is 8.53%.

Take `NC(=O)CC(NC(=O)Cc1cccc2ccccc12)c1ccc(NC2CC3CCC2C3)c([N+](=O)[O-])c1` (stereo not drawn): the inhibition is 17.8%.

Regarding `O=C(CCn1c(=O)oc2ccccc21)N1CCN(c2ccc(F)cc2)CC1`, the inhibition is 2.5%.

In the case of `COC(=O)C1=C(C)NC(=O)NC1c1ccco1` (stereo not drawn), the inhibition was 8.25%.

As for `C=CCOc1ccc(Oc2cc(C)nc(SC)n2)nn1`, the inhibition was 19.1%.

As to `CCCOC(=O)c1cccc(NC(=O)C(C)(C)C)c1`, the inhibition is -1.32%.

Regarding `O=C(CNC(=S)N(Cc1ccccc1Cl)C1CCCC1)NCCN1CCOCC1`, the inhibition is 3.17%.

In the case of `COc1cccc(O)c1CN1CCCC(C(=O)c2cccc(C(F)(F)F)c2)C1` (stereo not drawn), the inhibition is 4.62%.

In the case of `Cn1c(=O)c([N+](=O)[O-])c(NCC(O)c2ccccc2)c2ccccc21` (stereo not drawn), the inhibition is 21.3%.
